Compounds without any hit were thinned out: in the full panel of roughly 79,000, 15% have a hit. Rule as the data show it: active = growth inhibition above about 70%; inactive = the rest.
How the values were obtained:
[1] = NCI Yeast Anticancer Drug Screen. Data for the rad50 strain (AID 155);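 also: 0% = growth of vehicle-only cultures of the same strain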; conditions: S. cerevisiae rad50 strain growth inhibition; at 50.0 µM; stronger effect = higher value
Method in brief: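 DNA repair mutant yeast, compound exposure, growth read-out; inhibition is taken relative to vehicle.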

[2] = NCI Yeast Anticancer Drug Screen. Data for the mec2-1 strain (AID 157); conditions: S. cerevisiae mec2-1 strain, at 50.0 µM, stronger effect = higher value
Method in brief: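 Cells of the genetically defined mec2-1 yeast strain are incubated with test compound. Inhibition of growth is calculated against vehicle-treated controls.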

[3] = NCI Yeast Anticancer Drug Screen. Data for the sgs1 mgt1 strain (AID 161);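 also: 0% = growth of cultures given vehicle only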; conditions: S. cerevisiae sgs1 mgt1 strain, at 50.0 µM, stronger effect = higher value
Method in brief: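 Test agents were incubated with a DNA-repair-mutant yeast strain. Growth was then read and compared against vehicle-treated controls.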

[4] = NCI Yeast Anticancer Drug Screen. Data for the cln2 rad14 strain (AID 165);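 also: 0% = growth equal to vehicle treated cultures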; conditions: S. cerevisiae cln2 rad14 strain, at 50.0 µM, stronger effect = higher value
Method in brief: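 The screen exposed genetically defined yeast (cln2 rad14) to test compounds and scored growth inhibition relative to vehicle-treated controls.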

[5] = NCI Yeast Anticancer Drug Screen. Data for the bub3 strain (AID 167); conditions: S. cerevisiae bub3 mutant strain, at 50.0 µM, stronger effect = higher value
Method in brief: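 In this screen, a yeast mutant lacking normal mitotic checkpoint function is challenged with compound. Relative growth versus vehicle gives the inhibition value.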

[6] = NCI Yeast Anticancer Drug Screen. Data for the mlh1 rad18 strain (AID 175); conditions: S. cerevisiae mlh1 rad18 strain growth inhibition; at 50.0 µM; stronger effect = higher value
Method in brief: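 Compound-treated yeast growth, normalised to vehicle controls. Strain bears defined DNA repair mutations.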

Measured: growth inhibition

Nc1ccc(S(=O)(=O)N/N=C/c2ccco2)cc1
inactive: [1] 27.1% | [2] -25.1% | [3] 2.8% | [4] 1.6% | [5] -50.5% | [6] -15.1%

CC(C)(C)NC(=O)c1cccc(C(N)=O)n1
inactive: [1] -10.4% | [2] -16.1% | [3] -11.8% | [4] -21.6% | [5] -4.25% | [6] -0.6%

N/C=N/OCc1ccccc1
inactive: [1] 10% | [2] 5.05% | [3] 9% | [4] 4.7% | [5] -3.75% | [6] 5.75%

c1ccc2c(c1)C(=Nc1ccc(N=C3c4ccccc4-c4ccccc43)cc1)c1ccccc1-2
inactive: [1] 1.8% | [2] -0.55% | [3] -5.7% | [4] -1% | [5] -27.4% | [6] -20.6%

C/C(CC(C)C)=N/NC(N)=S
inactive: [1] 14.9% | [2] 0.7% | [3] 1.35% | [4] -23.1% | [5] 32.6% | [6] 30.4%

COc1cc(C)cc2c(-c3c(OC(C)=O)cc(OC(C)=O)c4c3C[C@H](C)N(C(C)=O)[C@H]4C)cc(-c3cc(-c4c(OC(C)=O)cc(OC(C)=O)c5c4C[C@H](C)N(C(C)=O)[C@H]5C)c4cc(C)cc(OC)c4c3O)c(O)c12
inactive: [1] 41% | [2] 31.5% | [3] 34.5% | [4] 7.65% | [5] -44% | [6] 16.4%

CSc1ccc(NC(=O)Oc2ccc(NC(C)=O)cc2)cc1
inactive: [1] 8.55% | [2] -0.95% | [3] 6.05% | [4] 14.4% | [5] 22.8% | [6] 4.45%

Cc1cccc(NC(=O)CSc2nnc(Cc3ccccc3)o2)c1
inactive: [1] -28.1% | [2] -16.3% | [3] -15.1% | [4] -39.2% | [5] -36.7% | [6] -28.2%

CC1=Nc2nc(=NCCCN(C)C)nc3cccc(n23)N1
inactive: [1] 7.6% | [2] -1.35% | [3] 7.65% | [4] 11.2% | [5] 6.4% | [6] 4%

O=C(O)C#Cc1ccc(Cl)cc1
inactive: [1] -20.1% | [2] -23.8% | [3] -17.6% | [4] -9.05% | [5] -24.4% | [6] -13.6%

CN(C)c1ccc(N=Nc2cc3c4ccccc4ccc3c3ccccc23)cc1
inactive: [1] 15.1% | [2] -10.2% | [3] 23.1% | [4] 1.6% | [5] 9.45% | [6] 23.3%

O=c1cc(NCc2cccc3ccccc23)[nH]c(=O)[nH]1
inactive: [1] 4.45% | [2] 24.1% | [3] -5.25% | [4] -10.1% | [5] -0.75% | [6] -7.1%

N#C/C(=C/c1ccc(Cl)cc1)C(=O)O
inactive: [1] 6.35% | [2] -2.35% | [3] -13.3% | [4] 6.35% | [5] -0.15% | [6] 21.1%

ClC(Cl)=C(c1ccccc1)c1ccccc1
inactive: [1] 30.2% | [2] 22.4% | [3] 36.5% | [4] 7.15% | [5] -4.45% | [6] 16.9%

Nc1ccc(Cl)cc1C(=O)N1CCN(c2ccc([N+](=O)[O-])cn2)CC1
inactive: [1] 33.5% | [2] 16.2% | [3] 51.4% | [4] 36.1% | [5] 42.9% | [6] 18.8%

COc1ccccc1C1CCCCC1SCC(=O)O (stereo unspecified)
inactive: [1] 19.4% | [2] 11.7% | [3] 2.05% | [4] 9.35% | [5] 6.75% | [6] -18.4%

Cc1cc(=O)n2c(n1)Nc1ccccc1C2
inactive: [1] 22.5% | [2] -26% | [3] 2.75% | [4] 1.65% | [5] 46.4% | [6] 6.8%

Cc1cccc(C(C)(C)C)c1NC(=O)C(=O)Cc1nc2ccccc2s1
inactive: [1] -12.1% | [2] 7.05% | [3] 5.6% | [4] -41.7% | [5] 5.4% | [6] 18.2%

CC(=O)Oc1c(Cl)c(Cl)c(C#N)c(Cl)c1C#N
inactive: [1] 30.4% | [2] 1.7% | [3] 26.2% | [4] 10.8% | [5] 8.8% | [6] 26.1%

CCCCC(=O)N/N=C/c1c[nH]c2ccc(Br)cc12
inactive: [1] 4.3% | [2] 6.05% | [3] -9.1% | [4] 0.85% | [5] 12.9% | [6] 0.05%

CC(C)(C)OC(=O)N1CCc2c(n(C/C=C/c3ccccc3)[nH]c2=O)C1
inactive: [1] -30.2% | [2] -14.3% | [3] -4.85% | [4] -0.3% | [5] 1.55% | [6] -19.4%

CCCNC=O
inactive: [1] -6.8% | [2] -7.85% | [3] -13.8% | [4] -14.4% | [5] -5.1% | [6] -5%

CCCC(=O)c1c(C)cc(C)cc1C
inactive: [1] -6.6% | [2] -19.7% | [3] -24.4% | [4] 9.45% | [5] -7.55% | [6] 11.1%

CCOC(=O)C(C(C)=O)C(NO)C(Cl)(Cl)Cl (stereo unspecified)
inactive: [1] 5.4% | [2] 13.6% | [3] 3.4% | [4] 17.1% | [5] 2.2% | [6] -3.05%

O=C(Nc1ccc2c(O)c(N=Nc3ccc(N=Nc4ccc(S(=O)(=O)O)cc4)cc3)c(S(=O)(=O)O)cc2c1)c1ccccc1
inactive: [1] 18.9% | [2] -5.8% | [3] 2.9% | [4] -9.1% | [5] 8.8% | [6] 14.7%

NCCc1c(-c2cccnc2)[nH]c2ccccc12
inactive: [1] -14.5% | [2] -9.1% | [3] -2.75% | [4] -25.4% | [5] 7.6% | [6] 1.1%

O=C(O)COc1ccccc1F
inactive: [1] -27.9% | [2] 12.1% | [3] -14.4% | [4] -25.9% | [5] 3% | [6] -3.85%

O=C1Nc2c(cccc2-c2ccccc2)C(=O)C1(O)c1ccccc1 (stereo unspecified)
inactive: [1] -0.35% | [2] -1.2% | [3] -0.6% | [4] -9.8% | [5] -2.6% | [6] -3.95%

CC(=O)Nc1ccc(/C=N/NS(=O)(=O)c2ccc(C)cc2)cc1
inactive: [1] 0.3% | [2] 34.7% | [3] 16.9% | [4] -1.85% | [5] 30.6% | [6] 17.1%

CC(C)CNN(CC(C)C)C(N)=O
inactive: [1] -32.7% | [2] -25% | [3] -19.8% | [4] -24.7% | [5] -25.6% | [6] -20.1%

S=C(Cc1ccccc1)Nc1ccccc1
inactive: [1] 12.1% | [2] -18.5% | [3] 14.1% | [4] -22.9% | [5] -25.4% | [6] 3.3%

CC1(Cc2ccccc2)NC(=S)NC1=O (stereo unspecified)
inactive: [1] -1.25% | [2] -10.8% | [3] -9.9% | [4] 5.75% | [5] -1.7% | [6] -7.35%

CCC(Cl)(c1ccccc1)C(O)C(=O)OC(C)C (stereo unspecified)
inactive: [1] 8% | [2] 2.65% | [3] 10.8% | [4] -2.35% | [5] -6.3% | [6] 11.8%

Cc1ccc2snc(C(=O)O)c2c1[N+](=O)[O-]
inactive: [1] 16.7% | [2] 0.65% | [3] 4.1% | [4] -1.65% | [5] -13.6% | [6] 8.6%

O=C1CC2CCC(C1)S2
inactive: [1] -18.1% | [2] -28.6% | [3] -15.4% | [4] 16.1% | [5] -2.95% | [6] -33%

O=C(C(=NC12CC3CC(CC(C3)C1)C2)NNc1ccc([N+](=O)[O-])cc1[N+](=O)[O-])C(Br)C(=O)c1ccccc1 (stereo unspecified)
inactive: [1] 47.2% | [2] 45.9% | [3] 56.2% | [4] 3.25% | [5] 51.5% | [6] 39.9%

C=C(C)C(O)C(O)C(=C)C (stereo unspecified)
inactive: [1] -6.35% | [2] -17.8% | [3] -15.6% | [4] -1.7% | [5] 12.9% | [6] -4%

Cn1ccc2c(C(=O)c3ccccc3)cccc2c1=O
inactive: [1] 7.75% | [2] -5.7% | [3] -4.75% | [4] 9.7% | [5] 0.5% | [6] -10.5%

O=[N+]([O-])c1cccc2ccc(N/N=C/c3ccccc3O)nc12
inactive: [1] 18.8% | [2] -4.05% | [3] 42.2% | [4] 1.85% | [5] 7.25% | [6] 19.8%

CC(C#N)N(C)c1c([N+](=O)[O-])c(=O)n(C)c(=O)n1C (stereo unspecified)
inactive: [1] -5.85% | [2] -13.3% | [3] -5.4% | [4] -14.9% | [5] -2.7% | [6] -20.7%

CCOC(=O)/C(C#N)=C/NC(N)=O
inactive: [1] -2.55% | [2] 3.05% | [3] -10.1% | [4] -10% | [5] 1.95% | [6] -12.6%

From PubChem BioAssay (NCI)
